SMILES strings stand for the structures.

A short description of this assay: small-molecule microarray binders of probe aEGFR, primary screen, biochemical, biotinylated probe, 635/667 nm fluorescence (AID 1097).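 Further: probe is a biotinylated anti-EGFR antibody binding compounds printed on slides; score combines fluorescence near 667 nm and signal to noise of each spot.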 The settings on record: higher = more signal.
Consider `CO[C@H]1COC(=O)CC=C[C@H](C)[C@@H](OC)COC(=O)[C@@H](C)NC(=O)CC=C[C@@H]1C`, for which the composite z-score is -0.0727.
Consider `CCOC(=O)[C@H](Cc1ccccc1)NC(=O)OC1CC(CCC2CC(CC)=NO2)OC2(CCCC(COC(=O)NCCC(C)C)O2)C1` (stereo partly specified), for which the composite z-score was -0.0721.
Then `CC(C)CON=C1C[C@@H](O)[C@@H](O)[C@@H]2[C@@H]3C(=O)N(c4ccc(F)cc4F)C(=O)[C@@H]3CC[C@H]12`, with -0.0512.
Next, `CC(C)(C)N1C(=O)[C@H]2[C@H]3[C@H](O)[C@H](O)CC(=NO[C@@H]4O[C@H](CO)[C@@H](O)[C@H](O)[C@H]4O)[C@H]3CC[C@H]2C1=O`: 0.0334; `COC(=O)C=CCCc1coc(C=CCNC(=O)OC)n1`: 0.161.
Then `Cc1ccc(S(=O)(=O)OC[C@H]2CN3[C@H](c4ccc(Br)cc4)[C@@H](C)CC[C@H]3C(=O)O2)cc1`, with -0.136.
In turn, `CO[C@@H]1COC(=O)[C@@H](C)NC(=O)CC=C[C@@H](C)[C@H](NS(=O)(=O)c2ccc(C)cc2)COC(=O)[C@H](C)NC(=O)CC=C[C@H]1C` yielded a composite z-score of -0.0793.
Next, `COC(=O)[C@H](C)NC(=O)CCC1CC(OC(=O)NCc2ccc3c(c2)OCO3)CC2(CCCC(COC(=O)NCC3CCCCC3)O2)O1` (stereo partly specified): -0.0139; `C#CCCCON=C1C[C@@H](O)[C@@H](O)[C@@H]2[C@@H]3C(=O)N(C(C)(C)C)C(=O)[C@@H]3CC[C@H]12`: 0.113.
Then `CCOC(=O)NN=C1C[C@@H](O)[C@@H](O)[C@@H]2[C@@H]3C(=O)N(C(C)(C)C)C(=O)[C@@H]3CC[C@H]12`, with 0.039; and `C[C@H]1COC(=O)[C@@H]2CCCN2C(=O)[C@@H](C)COC(=O)[C@H](Cc2ccccc2)NC1=O`, with 0.081; and `CCOC(=O)NN=C1C[C@@H](O)[C@@H](O)[C@@H]2[C@@H]3C(=O)N(c4cccc(Oc5ccccc5)c4)C(=O)[C@@H]3CC[C@H]12`, with -0.0371.
Turning to `CCOC(=O)C1=NO[C@@]2(C=C(Br)C3(OCCCO3)[C@H]3O[C@H]32)C1`, the composite z-score is -0.004.
`CO[C@@H]1COC(=O)[C@H](CCSC)NC(=O)CC=C[C@@H](C)COC(=O)CCC[C@H]1C` came in with a composite z-score of 0.232.
Next, `CCOC(=O)[C@H](Cc1ccccc1)NC(=O)CCC1CC(OC(=O)NCc2cccc3ccccc23)CC2(CCCC(COC(=O)NCCC(C)C)O2)O1` (stereo partly specified): -0.128; `CC[C@@H](c1ccccc1)n1c(=O)n2n(c1=O)[C@H]1[C@H](O)[C@@H]3O[C@@H]3C(=O)[C@H]1CC2`: -0.0431; `CCc1cc2c(nc1CC)CCN(CCC(C)=NO[C@H](C)c1cn([C@H](CO)Cc3ccccc3)nn1)C2`: -0.142.
Next, `CCOC(=O)[C@H](CC(C)C)NC(=O)CCC1CC(OC(=O)NCc2ccc3c(c2)OCO3)CC2(CCCC(COC(=O)NCC(c3ccccc3)c3ccccc3)O2)O1` (stereo partly specified): -0.0177; `CCOC(=O)CCN1C(=O)[C@H]2[C@H]3[C@H](O)[C@H](O)CC(=NOCC(C)C)[C@H]3CC[C@H]2C1=O`: -0.15.
Next, `O=C1[C@H]2[C@H]3[C@H](O)[C@H](O)CC(=NOCc4ccccc4)[C@@H]3CC[C@H]2C(=O)N1C[C@@H]1CCCO1`: -0.0151; `CCOC(=O)[C@H](CC(C)C)NC(=O)CCC1CC(OC(=O)NCc2cccc3ccccc23)CC2(CCCC(COC(=O)NCC3CCCCC3)O2)O1` (stereo partly specified): -0.0828; `CC(C)=CCCC(C)=CCON=C1C[C@@H](O)[C@@H](O)[C@@H]2[C@@H]3C(=O)N(c4cccc(Oc5ccccc5)c4)C(=O)[C@@H]3CC[C@@H]12`: -0.0302.
In the case of `O=C1[C@H]2[C@H]3[C@H](O)[C@H](O)CC(=NOC[C@@H](O)COCc4ccco4)[C@H]3CC[C@H]2C(=O)N1c1ccc(F)cc1F`, the composite z-score is -0.165.
Next, `COc1ccc(O[C@@H]2[C@H](O)CO[C@H]2C=Cc2ccccc2)cc1`: -0.148; `COC(=O)[C@@H]1CC[C@H](C)[C@@H](c2ccc(C)cc2)N1C(=O)c1ccc(C=NO[C@@H]2O[C@H](COC(C)=O)[C@@H](OC(C)=O)[C@H](OC(C)=O)[C@H]2OC(C)=O)cc1`: 0.129.
With `CO[C@H]1COC(=O)[C@H](C)NC(=O)[C@@H](C)COC(=O)[C@H]2CCCN2C(=O)CC=C[C@H]1C`, the composite z-score is -0.0689.
`CC(C)=CCCC(C)=CCON=C1C[C@@H](O)[C@@H](O)[C@@H]2[C@@H]3C(=O)N(c4ccc(F)cc4F)C(=O)[C@@H]3CC[C@H]12` came in with a composite z-score of -0.0372.
Next, `COc1cc(O)c(C(=O)C=Cc2ccc3c(c2)OCO3)c(OC)c1`: -0.113; `COc1ccc(O[C@H]2C=C[C@@H](c3ccccc3)O[C@@H]2CON=C2[C@H]3CCn4c(=O)n(-c5ccccc5)c(=O)n4[C@H]3[C@H](O)[C@@H]3O[C@H]23)cc1`: 0.0009; `COc1ccc(COC(=O)NN=C2C[C@@H](O)[C@@H](O)[C@@H]3[C@@H]4C(=O)N(Cc5ccccc5)C(=O)[C@@H]4CC[C@H]23)cc1`: -0.13.
Then `CO[C@H]1COC(=O)[C@@H](C)COC(=O)[C@@H](OCc2ccccc2)C=C[C@@H]1C`, with -0.0363.
Turning to `COc1ccc(O[C@H]2C=C[C@@H](c3ccccc3)O[C@@H]2CON=C(C)CCN2CCc3nc(-c4ccccc4)c(-c4ccccc4)cc3C2)cc1`, the composite z-score is -0.133.
Then `CCN1C(=O)[C@H]2[C@H]3[C@H](O)[C@H](O)CC(=O)[C@H]3CC[C@H]2C1=O`, with -0.0989; and `CCCNC(=O)OC[C@H]1O[C@H](CCON=C(C)C)C=C[C@@H]1Oc1ccc(OC)cc1`, with -0.0581; and `CCOC(=O)NN=C1C[C@@H](O)[C@@H](O)[C@@H]2[C@@H]3C(=O)N(c4ccc(F)cc4F)C(=O)[C@@H]3CC[C@@H]12`, with -0.124.
Then `C[n+]1ccc(-c2ccc(CO)cc2)cc1`, with -0.188.
